Rows were chosen to be rich in hits. Some 2% of all compounds tested hit in one or more screens of this group.
M4 PAM: CHRM4 positive allosteric modulation; P08173; 360,000 tested, 0.4% active; CHO-K1 hM4/Gqi5, Fluo-8 calcium fluorescence, ACh EC20; 0% = ACh EC20, 100% = maximal ACh; activation, % at 3 µM; AID 624126;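 active = activation above its plate's cutoff, the mean activation of sample wells plus 3 SD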
Target sequence (P08173 whole entry, looked up): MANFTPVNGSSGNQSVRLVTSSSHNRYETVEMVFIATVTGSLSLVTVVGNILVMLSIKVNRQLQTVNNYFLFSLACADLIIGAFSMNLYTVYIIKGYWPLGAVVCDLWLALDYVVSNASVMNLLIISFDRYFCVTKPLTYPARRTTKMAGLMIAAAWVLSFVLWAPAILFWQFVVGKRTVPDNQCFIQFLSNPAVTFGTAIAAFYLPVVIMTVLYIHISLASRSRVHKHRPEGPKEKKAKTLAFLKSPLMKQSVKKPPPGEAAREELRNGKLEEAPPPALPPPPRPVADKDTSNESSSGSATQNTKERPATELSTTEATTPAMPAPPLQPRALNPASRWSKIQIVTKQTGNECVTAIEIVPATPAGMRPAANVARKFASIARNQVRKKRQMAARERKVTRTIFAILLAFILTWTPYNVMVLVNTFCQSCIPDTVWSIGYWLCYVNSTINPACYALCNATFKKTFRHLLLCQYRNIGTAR
CHRM4 agonist: agonists of human muscarinic M4 receptor (CHRM4); P08173; CHO-K1 hM4/Gqi5, Fluo-8 calcium fluorescence; vehicle 0%, full acetylcholine response 100%; activation, % at 3 µM; 360,000 tested, 0.14% active;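 active = activation above the run mean over all test wells plus 3 SD, cut at about 32% in these data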;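 note: peak over basal fluorescence ratio per well then scaled between controls; 0% = DMSO wells and 100% = acetylcholine at EC100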
M4 antag: CHRM4 antagonism in calcium assay; P08173; CHO-hM4 cells, ACh EC80, Fluo-8 calcium fluorescence; inhibition, % at 3 µM; 360,000 tested, 0.73% active;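 active = inhibition above its plate's cutoff, the mean inhibition of sample wells plus 3 SD, cut at about 27% in these data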;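 note: 0% = acetylcholine EC80 with DMSO and 100% = DMSO without agonist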
M1 ag parental: counter-screen for M1 agonists: effect in parental CHO-K1 cells; Fluo-8 calcium fluorescence; scaled to maximal ATP response, vehicle zero; activation, % at 3 µM; 360,000 tested, 0.48% active; AID 602248; in the data active = activation above about 15%;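 note: untransfected CHO-K1 host cells lacking M1 receptor as counterscreen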
M1 PAM parental: nonselective activator or artifact in parental CHO-K1 calcium assay | ATP EC20, Fluo-8 calcium fluorescence; 0% at ATP EC20, 100% at ATP max | activation, % at 3 µM | 360,000 tested, 0.02% active;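 active = activation above the run cutoff, the mean activation of all test compounds plus 3 SD, cut at about 40% in these data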;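 note: peak over basal fluorescence ratio in a 140 s read after ATP addition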
CHO-K1 Ca antag: counter-screen for M1 antagonists: effect in parental CHO-K1 cells; ATP-induced calcium, Fluo-8 fluorescence; AID 602250; 360,000 tested, 0.6% active; inhibition, % at 3 µM;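 active = inhibition above a per-plate cutoff, the plate's mean sample inhibition plus 3 SD, cut at about 24% in these data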;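 note: 0% = DMSO plus EC80 ATP and 100% = DMSO alone without ATP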
Active calls of the source: *.

For COc1cccc(C(=O)NNC(=O)c2cccc3ccccc23)c1 the results were M4 PAM 1, CHRM4 agonist 3, M4 antag -3, M1 ag parental 0, M1 PAM parental 9 and CHO-K1 Ca antag -8.
For COc1cc(C(C)=O)ccc1OCC(=O)Nc1ccc(C)c(S(=O)(=O)N2CCCCCC2)c1 the results were M4 PAM -13, CHRM4 agonist 27, M4 antag 18, M1 ag parental 16*, M1 PAM parental -16 and CHO-K1 Ca antag 8.
Screening O=C(Nc1ccccc1C(=O)O)c1cc(S(=O)(=O)Nc2ccccc2)ccc1Cl returned M4 PAM 16*, CHRM4 agonist -2, M4 antag -9, M1 ag parental -1, M1 PAM parental -10 and CHO-K1 Ca antag 1.
CC(C)c1ccc(NC(=O)C2CC(=O)N(C3CCCC3)C2)cc1 (stereo not drawn) was read as M4 PAM 18*, CHRM4 agonist 4, M4 antag -19, M1 ag parental 2, M1 PAM parental 16 and CHO-K1 Ca antag -15.
For O=C(CN1CCN(CC(=O)c2ccc(Cl)cc2)CC1)c1ccc(Cl)cc1 the results were M4 PAM 4, CHRM4 agonist 1, M4 antag 7, M1 ag parental 1, M1 PAM parental 8 and CHO-K1 Ca antag -13.
Screening CCN(CC)c1ccc(C2C(C(=O)OCCOC(C)C)=C(C)NC3=C2C(=O)CCC3)cc1 (stereo not drawn) returned M4 PAM -20, CHRM4 agonist 1, M4 antag 33*, M1 ag parental 0, M1 PAM parental -8 and CHO-K1 Ca antag 19.
`Cc1cc(C)nc(NS(=O)(=O)c2ccc(NC(=O)Cc3ccc(F)cc3)cc2)n1` gave M4 PAM 0, CHRM4 agonist 1, M4 antag -9, M1 ag parental 0, M1 PAM parental -2 and CHO-K1 Ca antag 3.
Screening COc1ccc(C(CNC(=O)c2cccc(NS(=O)(=O)c3ccccc3)c2)N(C)C)cc1 (stereo not drawn) returned M4 PAM -14, CHRM4 agonist 2, M4 antag 31*, M1 ag parental 0, M1 PAM parental 8 and CHO-K1 Ca antag -3.
`Cc1cc(Cl)ccc1OC(C)C(=O)Nc1ccc(S(=O)(=O)N2CCOCC2)cc1` (stereo not drawn) gave M4 PAM -3, CHRM4 agonist 15, M4 antag 3, M1 ag parental 9, M1 PAM parental 14 and CHO-K1 Ca antag -2.
Screening O=C(CN1CCN(Cc2ccccc2Cl)CC1)N/N=C/c1ccco1 returned M4 PAM -5, CHRM4 agonist 0, M4 antag -3, M1 ag parental 17*, M1 PAM parental 10 and CHO-K1 Ca antag 1.
`CCCCCOc1ccc(Br)cc1CSC(=N)N` gave M4 PAM -14, CHRM4 agonist 12, M4 antag 25, M1 ag parental 6, M1 PAM parental 3 and CHO-K1 Ca antag 24*.
CN1CCC(N(C)CC(O)c2ccccc2)CC1 (stereo not drawn) was read as M4 PAM 1, CHRM4 agonist 1, M4 antag -3, M1 ag parental 0, M1 PAM parental 2 and CHO-K1 Ca antag -4.
`COc1ccc(Oc2cn[nH]c2-c2ccc(O)cc2O)cc1` gave M4 PAM 13, CHRM4 agonist 6, M4 antag 11, M1 ag parental 2, M1 PAM parental 17 and CHO-K1 Ca antag -2.
For CC(O)Cc1cn([C@@H](CCCCN)C(=O)N2CCNCC2)nn1 (stereo partly drawn) the results were M4 PAM 1, CHRM4 agonist 0, M4 antag -9, M1 ag parental 1, M1 PAM parental 15 and CHO-K1 Ca antag -17.
O=C(COC(=O)c1cccc(S(=O)(=O)N2CCCC2)c1)Nc1ccccc1 was read as M4 PAM 2, CHRM4 agonist 8, M4 antag -8, M1 ag parental 3, M1 PAM parental 18 and CHO-K1 Ca antag -3.

Compound activity deposited in PubChem by The Scripps Research Institute Molecular Screening Center.
